What all share (test): DAPPL (digital affinity profiling via proximity ligation, sequencing); 10 mM Tris-HCl pH 7.5, 50 mM NaCl, 1 mM DTT, 4% glycerol, room temperature, 30 min; GST-TFs on glutathione beads, 16-mer random dsDNA library, 0.1% formaldehyde crosslink after washing; high values mean tight binding
In experiment [1] the target is T1, FLI1 (Homo sapiens, UniProt Q01543 1-452).
T1 sequence: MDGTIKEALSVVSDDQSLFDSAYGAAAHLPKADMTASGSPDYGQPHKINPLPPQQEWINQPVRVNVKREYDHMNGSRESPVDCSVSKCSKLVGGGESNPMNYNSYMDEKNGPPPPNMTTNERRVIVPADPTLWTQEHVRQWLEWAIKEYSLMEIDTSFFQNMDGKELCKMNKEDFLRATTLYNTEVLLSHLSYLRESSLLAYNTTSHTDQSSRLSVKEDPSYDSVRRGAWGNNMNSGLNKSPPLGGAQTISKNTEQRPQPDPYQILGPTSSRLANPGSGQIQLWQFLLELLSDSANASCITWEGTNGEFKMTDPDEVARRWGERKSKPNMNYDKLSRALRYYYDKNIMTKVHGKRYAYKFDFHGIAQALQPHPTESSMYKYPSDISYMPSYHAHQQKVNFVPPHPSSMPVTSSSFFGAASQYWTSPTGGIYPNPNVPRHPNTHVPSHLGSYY
Particulars: protein: recombinant; tags: N-terminal GST; dsDNA, one strand shown. In a few lines: (§1)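 Beads coated with glutathione captured GST-fused human transcription factors that had been expressed in yeast, and the factors were then given DNA barcodes and pooled with a tag-only sample. The pools were incubated with 200 nmole of a random double-stranded 16-mer DNA library in Tris/NaCl/DTT/glycerol buffer for 30 min at room temperature, washed, crosslinked with 0.1% formaldehyde and proximity-ligated with BsaI/T4 ligase at 37 °C for 1 h. PCR amplification and Illumina NextSeq500 sequencing came last. Binding signal is each hexamer's read frequency for a factor divided by its frequency for the tag-only sample.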

Experiment [2] concerns the target T2, GABPA (Homo sapiens, UniProt Q06546 1-454).
T2 sequence: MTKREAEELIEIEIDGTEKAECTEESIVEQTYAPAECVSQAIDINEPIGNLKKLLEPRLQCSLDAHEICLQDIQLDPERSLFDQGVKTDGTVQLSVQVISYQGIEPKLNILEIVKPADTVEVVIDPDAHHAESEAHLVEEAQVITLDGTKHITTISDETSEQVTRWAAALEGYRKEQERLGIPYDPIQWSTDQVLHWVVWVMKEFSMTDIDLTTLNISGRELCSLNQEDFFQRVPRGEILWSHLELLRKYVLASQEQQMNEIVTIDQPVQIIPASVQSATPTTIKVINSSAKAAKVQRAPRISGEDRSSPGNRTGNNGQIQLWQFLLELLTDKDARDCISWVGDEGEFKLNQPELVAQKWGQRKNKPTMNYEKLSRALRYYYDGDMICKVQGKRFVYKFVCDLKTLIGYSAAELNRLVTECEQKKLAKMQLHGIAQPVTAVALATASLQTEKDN
The note with it: protein: recombinant; tags: N-terminal GST; dsDNA, one strand shown. An outline of the steps: as §1

In experiment [3] the target is T3, ERG (Homo sapiens, UniProt P11308 1-479).
T3 sequence: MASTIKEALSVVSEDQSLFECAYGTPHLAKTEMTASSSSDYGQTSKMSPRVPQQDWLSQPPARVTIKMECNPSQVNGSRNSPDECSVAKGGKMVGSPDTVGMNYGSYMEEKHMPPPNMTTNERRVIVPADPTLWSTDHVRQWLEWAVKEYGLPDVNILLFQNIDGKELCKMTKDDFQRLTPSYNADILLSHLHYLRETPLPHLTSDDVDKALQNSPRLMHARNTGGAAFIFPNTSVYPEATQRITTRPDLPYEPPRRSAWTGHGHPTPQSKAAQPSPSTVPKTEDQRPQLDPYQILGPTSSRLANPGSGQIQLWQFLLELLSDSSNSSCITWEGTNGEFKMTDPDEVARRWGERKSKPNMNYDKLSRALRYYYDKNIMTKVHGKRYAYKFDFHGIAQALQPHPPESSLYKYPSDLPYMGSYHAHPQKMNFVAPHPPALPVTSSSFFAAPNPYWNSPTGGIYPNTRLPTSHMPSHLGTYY
The note with it: protein: recombinant; tags: N-terminal GST; dsDNA, one strand shown. An outline of the steps:
as §1

Experiment [4] deals with ELF1 (Homo sapiens, UniProt P32519 1-619). The note with it: protein: recombinant; tags: N-terminal GST; dsDNA, one strand shown. An outline of the steps: as §1
Experiment [5] deals with T4, EHF (Homo sapiens, UniProt Q9NZC4 1-300).
T4 sequence: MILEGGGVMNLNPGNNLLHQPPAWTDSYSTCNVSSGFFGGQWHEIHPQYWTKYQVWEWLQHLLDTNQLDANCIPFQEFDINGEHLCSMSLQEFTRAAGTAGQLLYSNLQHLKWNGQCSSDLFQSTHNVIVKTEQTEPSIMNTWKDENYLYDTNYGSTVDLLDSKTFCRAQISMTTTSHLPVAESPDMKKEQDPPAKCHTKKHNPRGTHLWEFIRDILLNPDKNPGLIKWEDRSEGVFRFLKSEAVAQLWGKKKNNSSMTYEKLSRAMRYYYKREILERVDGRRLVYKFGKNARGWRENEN
The note with it: protein: recombinant; tags: N-terminal GST; dsDNA, one strand shown. An outline of the steps:
as §1

The target of experiment [6] is SPI1 (Homo sapiens, UniProt P17947 1-270). The note with it: protein: recombinant; tags: N-terminal GST; dsDNA, one strand shown. An outline of the steps: as §1
In experiment [7] the target is SPIB (Homo sapiens, UniProt Q01892 1-262). Particulars: protein: recombinant; tags: N-terminal GST; dsDNA, one strand shown. In a few lines:
as §1

Experiment [8] deals with T5, FEV (Homo sapiens, UniProt Q99581 1-238).
T5 sequence: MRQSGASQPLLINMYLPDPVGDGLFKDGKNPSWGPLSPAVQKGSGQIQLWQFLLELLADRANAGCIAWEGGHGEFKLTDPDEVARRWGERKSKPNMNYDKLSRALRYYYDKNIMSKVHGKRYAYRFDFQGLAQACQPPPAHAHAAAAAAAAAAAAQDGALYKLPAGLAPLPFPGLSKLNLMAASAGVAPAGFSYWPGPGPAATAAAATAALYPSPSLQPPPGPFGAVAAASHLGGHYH
Particulars: protein: recombinant; tags: N-terminal GST; dsDNA, one strand shown. An outline of the steps:
as §1

For experiment [9], the target named is ETV5 (Homo sapiens, UniProt P41161 1-510). The note with it: protein: recombinant; tags: N-terminal GST; dsDNA, one strand shown. An outline of the steps:
as §1

In experiment [10] the target is HSF1 (Homo sapiens, UniProt Q00613 1-529). Particulars: protein: recombinant; tags: N-terminal GST; chain copies: 3; dsDNA, one strand shown. An outline of the steps:
as §1

In experiment [11] the target is T6, SPIC (Homo sapiens, UniProt Q8N5J4 1-248).
T6 sequence: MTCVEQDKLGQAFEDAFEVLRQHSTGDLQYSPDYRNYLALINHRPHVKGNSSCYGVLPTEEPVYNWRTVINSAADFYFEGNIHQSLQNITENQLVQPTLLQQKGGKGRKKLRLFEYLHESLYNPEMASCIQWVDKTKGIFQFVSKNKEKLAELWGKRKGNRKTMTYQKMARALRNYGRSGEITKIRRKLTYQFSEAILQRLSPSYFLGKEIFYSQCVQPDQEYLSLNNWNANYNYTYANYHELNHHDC
The note with it: protein: recombinant; tags: N-terminal GST; dsDNA, one strand shown. An outline of the steps:
as §1

Experiment [12] deals with ELF4 (Homo sapiens, UniProt Q99607 1-663). The note with it: protein: recombinant; tags: N-terminal GST; dsDNA, one strand shown. An outline of the steps:
as §1

Experiment [13] concerns the target T7, ELK4 (Homo sapiens, UniProt P28324-2 1-405).
T7 sequence: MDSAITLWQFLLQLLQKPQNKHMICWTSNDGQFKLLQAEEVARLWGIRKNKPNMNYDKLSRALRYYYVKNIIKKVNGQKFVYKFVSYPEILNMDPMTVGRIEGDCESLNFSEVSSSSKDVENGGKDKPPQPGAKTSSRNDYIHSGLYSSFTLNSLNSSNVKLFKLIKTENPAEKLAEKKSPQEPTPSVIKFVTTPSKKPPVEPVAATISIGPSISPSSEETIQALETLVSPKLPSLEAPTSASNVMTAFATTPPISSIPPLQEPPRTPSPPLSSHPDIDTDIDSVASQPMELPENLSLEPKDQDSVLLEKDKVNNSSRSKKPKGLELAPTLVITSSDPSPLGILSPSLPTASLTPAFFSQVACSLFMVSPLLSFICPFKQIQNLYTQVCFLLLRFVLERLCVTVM
Particulars: protein: recombinant; tags: N-terminal GST; dsDNA, one strand shown. An outline of the steps:
as §1

The target of experiment [14] is T8, ETV2 (Homo sapiens, UniProt O00321 1-342).
T8 sequence: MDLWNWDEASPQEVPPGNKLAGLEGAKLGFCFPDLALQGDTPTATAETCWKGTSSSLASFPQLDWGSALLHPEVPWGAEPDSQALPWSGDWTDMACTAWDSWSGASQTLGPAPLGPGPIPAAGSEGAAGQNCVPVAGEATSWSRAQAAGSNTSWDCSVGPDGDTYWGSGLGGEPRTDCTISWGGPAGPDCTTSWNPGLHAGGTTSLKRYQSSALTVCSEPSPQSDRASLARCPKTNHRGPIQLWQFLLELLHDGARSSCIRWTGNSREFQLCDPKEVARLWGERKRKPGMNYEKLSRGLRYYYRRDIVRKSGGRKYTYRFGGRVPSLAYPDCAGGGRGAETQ
Particulars: protein: recombinant; tags: N-terminal GST; dsDNA, one strand shown. In a few lines: as §1

The target in experiment [15] is T9, ELF3 (Homo sapiens, UniProt P78545 1-371).
T9 sequence: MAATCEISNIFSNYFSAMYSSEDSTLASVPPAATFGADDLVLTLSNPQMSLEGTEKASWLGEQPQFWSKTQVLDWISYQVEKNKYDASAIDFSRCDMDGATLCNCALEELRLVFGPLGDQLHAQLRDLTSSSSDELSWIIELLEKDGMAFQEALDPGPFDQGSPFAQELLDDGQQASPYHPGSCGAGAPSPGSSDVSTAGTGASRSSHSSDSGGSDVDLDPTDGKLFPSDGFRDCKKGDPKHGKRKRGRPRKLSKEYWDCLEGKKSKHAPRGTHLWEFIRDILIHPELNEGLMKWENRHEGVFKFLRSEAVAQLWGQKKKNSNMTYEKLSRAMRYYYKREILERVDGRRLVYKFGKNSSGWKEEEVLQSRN
Particulars: protein: recombinant; tags: N-terminal GST; dsDNA, one strand shown. In a few lines:
as §1

Experiment [16] has as its target ETV1 (Homo sapiens, UniProt P50549 1-477). The note with it: protein: recombinant; tags: N-terminal GST; dsDNA, one strand shown. An outline of the steps: as §1

Chain of ETV1 (P50549 whole entry): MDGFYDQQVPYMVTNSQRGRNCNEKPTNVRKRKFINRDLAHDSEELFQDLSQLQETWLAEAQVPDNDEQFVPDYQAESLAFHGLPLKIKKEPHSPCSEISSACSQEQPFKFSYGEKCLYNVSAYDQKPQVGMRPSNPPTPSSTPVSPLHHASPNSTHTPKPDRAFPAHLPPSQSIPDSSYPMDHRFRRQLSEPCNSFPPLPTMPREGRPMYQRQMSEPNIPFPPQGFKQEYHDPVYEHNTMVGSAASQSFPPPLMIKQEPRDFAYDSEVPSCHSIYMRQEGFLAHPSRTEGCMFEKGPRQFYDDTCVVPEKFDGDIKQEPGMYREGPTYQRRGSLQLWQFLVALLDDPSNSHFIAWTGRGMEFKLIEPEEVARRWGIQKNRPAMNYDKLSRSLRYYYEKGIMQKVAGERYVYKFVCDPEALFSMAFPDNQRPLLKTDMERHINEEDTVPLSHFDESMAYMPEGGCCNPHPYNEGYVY
Chain of ELF1 (P32519 whole entry): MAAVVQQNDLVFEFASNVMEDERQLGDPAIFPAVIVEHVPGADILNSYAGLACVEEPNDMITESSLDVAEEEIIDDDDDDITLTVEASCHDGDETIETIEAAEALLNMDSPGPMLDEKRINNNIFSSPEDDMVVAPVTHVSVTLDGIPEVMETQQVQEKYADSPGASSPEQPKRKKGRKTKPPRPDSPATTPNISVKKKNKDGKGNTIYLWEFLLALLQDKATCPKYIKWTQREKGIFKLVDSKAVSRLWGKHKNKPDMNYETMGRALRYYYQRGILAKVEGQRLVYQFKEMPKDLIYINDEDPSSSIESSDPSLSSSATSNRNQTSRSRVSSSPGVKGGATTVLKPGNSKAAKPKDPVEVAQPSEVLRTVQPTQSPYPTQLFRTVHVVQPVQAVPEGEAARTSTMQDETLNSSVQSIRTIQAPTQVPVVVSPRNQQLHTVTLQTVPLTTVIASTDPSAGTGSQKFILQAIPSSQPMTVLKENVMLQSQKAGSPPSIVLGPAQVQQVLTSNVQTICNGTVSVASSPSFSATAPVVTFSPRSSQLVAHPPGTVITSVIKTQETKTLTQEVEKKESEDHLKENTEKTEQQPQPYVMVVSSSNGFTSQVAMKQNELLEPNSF
Chain of HSF1 (Q00613 whole entry): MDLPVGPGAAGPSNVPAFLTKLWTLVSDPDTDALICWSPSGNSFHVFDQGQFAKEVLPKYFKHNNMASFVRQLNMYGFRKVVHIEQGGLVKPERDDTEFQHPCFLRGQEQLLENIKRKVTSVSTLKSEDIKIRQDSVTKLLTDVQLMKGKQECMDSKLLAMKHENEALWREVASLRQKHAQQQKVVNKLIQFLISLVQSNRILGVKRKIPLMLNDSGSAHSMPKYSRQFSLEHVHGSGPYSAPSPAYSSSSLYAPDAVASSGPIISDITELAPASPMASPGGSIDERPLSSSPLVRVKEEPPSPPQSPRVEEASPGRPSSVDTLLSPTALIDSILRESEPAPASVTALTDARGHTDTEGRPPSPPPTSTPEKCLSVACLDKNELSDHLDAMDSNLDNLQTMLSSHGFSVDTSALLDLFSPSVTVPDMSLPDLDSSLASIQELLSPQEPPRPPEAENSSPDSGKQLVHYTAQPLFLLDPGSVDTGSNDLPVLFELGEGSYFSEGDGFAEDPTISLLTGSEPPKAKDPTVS
Chain of ELF4 (Q99607 whole entry): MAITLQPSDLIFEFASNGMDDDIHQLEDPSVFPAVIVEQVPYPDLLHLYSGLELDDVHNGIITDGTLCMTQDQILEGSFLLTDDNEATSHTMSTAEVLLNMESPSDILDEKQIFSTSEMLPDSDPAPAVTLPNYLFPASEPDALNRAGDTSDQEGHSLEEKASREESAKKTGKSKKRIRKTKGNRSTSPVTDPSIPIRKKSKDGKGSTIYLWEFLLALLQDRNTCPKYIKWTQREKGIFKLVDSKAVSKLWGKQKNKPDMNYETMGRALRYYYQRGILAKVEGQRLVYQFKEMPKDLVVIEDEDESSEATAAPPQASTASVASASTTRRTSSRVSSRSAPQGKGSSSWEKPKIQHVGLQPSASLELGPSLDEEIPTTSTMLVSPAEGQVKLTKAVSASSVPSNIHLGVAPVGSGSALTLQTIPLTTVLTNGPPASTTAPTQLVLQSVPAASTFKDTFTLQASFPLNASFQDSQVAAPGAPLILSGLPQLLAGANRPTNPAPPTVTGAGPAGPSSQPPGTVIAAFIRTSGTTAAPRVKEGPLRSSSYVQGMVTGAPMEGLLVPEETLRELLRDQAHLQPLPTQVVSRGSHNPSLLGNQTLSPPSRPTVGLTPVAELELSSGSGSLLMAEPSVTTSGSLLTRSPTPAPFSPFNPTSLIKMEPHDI
Chain of ETV5 (P41161 whole entry): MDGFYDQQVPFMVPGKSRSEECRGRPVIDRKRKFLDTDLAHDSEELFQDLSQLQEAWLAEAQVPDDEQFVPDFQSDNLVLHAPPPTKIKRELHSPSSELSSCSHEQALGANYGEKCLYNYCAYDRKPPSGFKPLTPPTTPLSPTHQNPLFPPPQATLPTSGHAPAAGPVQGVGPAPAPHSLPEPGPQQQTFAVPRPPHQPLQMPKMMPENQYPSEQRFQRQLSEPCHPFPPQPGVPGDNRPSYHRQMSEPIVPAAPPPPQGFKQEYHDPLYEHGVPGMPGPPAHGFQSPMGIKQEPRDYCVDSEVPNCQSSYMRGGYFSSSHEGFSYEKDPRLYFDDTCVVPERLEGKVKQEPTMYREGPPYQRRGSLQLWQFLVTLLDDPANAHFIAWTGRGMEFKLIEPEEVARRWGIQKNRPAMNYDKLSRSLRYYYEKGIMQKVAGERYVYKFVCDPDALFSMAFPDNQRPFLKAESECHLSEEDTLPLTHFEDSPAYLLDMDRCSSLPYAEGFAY
Chain of SPIB (Q01892 whole entry): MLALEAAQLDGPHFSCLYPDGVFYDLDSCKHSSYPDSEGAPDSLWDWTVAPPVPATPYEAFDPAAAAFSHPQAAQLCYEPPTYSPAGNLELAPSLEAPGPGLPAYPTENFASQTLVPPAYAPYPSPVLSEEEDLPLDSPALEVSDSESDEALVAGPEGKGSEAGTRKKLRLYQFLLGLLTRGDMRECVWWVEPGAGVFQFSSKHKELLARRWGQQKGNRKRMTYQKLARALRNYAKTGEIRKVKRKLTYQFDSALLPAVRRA

Consider CTCGGT, for which the binding signal is 1.12 fold enrichment (6-mer frequency, TF over GST control) in experiment [1]; 1.09 fold enrichment (6-mer frequency, TF over GST control) in experiment [2]; 1.04 fold enrichment (6-mer frequency, TF over GST control) in experiment [3]; 1.17 fold enrichment (6-mer frequency, TF over GST control) in experiment [4]; 1.07 fold enrichment (6-mer frequency, TF over GST control) in experiment [5]; 1.1 fold enrichment (6-mer frequency, TF over GST control) in [6]. Besides, the binding signal is 1.21 fold enrichment (6-mer frequency, TF over GST control) in experiment [7]; 1.01 fold enrichment (6-mer frequency, TF over GST control) in experiment [8]; 1.1 fold enrichment (6-mer frequency, TF over GST control) in experiment [9]; 1.04 fold enrichment (6-mer frequency, TF over GST control) in experiment [10]; 1.06 fold enrichment (6-mer frequency, TF over GST control) in experiment [11]; 1.09 fold enrichment (6-mer frequency, TF over GST control) in [12]. Besides, the binding signal is 1.12 fold enrichment (6-mer frequency, TF over GST control) in [13]; 1.19 fold enrichment (6-mer frequency, TF over GST control) in [14]; 1.16 fold enrichment (6-mer frequency, TF over GST control) in experiment [15]; 1.15 fold enrichment (6-mer frequency, TF over GST control) in experiment [16].

These data come from article PMC7862700, “An all-to-all approach to the identification of sequence-specific readers for epigenetic DNA modifications on cytosine”.
